Compounds without any hit were thinned out: in the full panel of roughly 83,000, 20% have a hit.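 The test compound was applied at a single concentration to cells in 96-well plates for 48 hours, and percent growth was recorded.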 Activity calls are given as the source filed them.

Growth data for 40 molecules are collected here from PubChem BioAssay (NCI).

The test system of this assay is SW-620 colon. Nature of the assay: NCI-60 one-dose screen, 48 h (100 = growth as untreated, 0 = no growth, -100 = all killed). To be noted: 10 µM unless noted. The method, then: Growth inhibition of the SW-620 human tumor cell line is measured as a screen for anti-cancer activity. Cells are grown in 96 well plates and exposed to the test compound for 48 hours. Compounds are tested at a single concentration, which is 10^-5 M for most compounds. The reported endpoint is percent growth (GI% or GIPRCNT), where numbers from 0 - 100% represent growth inhibition, and numbers from -100% - 0 represent cell death. For example, a value of 40 represents 60% growth inhibition. A value of 0 means no net growth occurred over the course of the experiment. A value of -40 indicates 40% of cells at the beginning of the experiment died by the end of the experiment. A value of -100 means all cells are dead at the end of the experiment.
NCI-60 Human Tumor Cell Lines Screen was performed using the standard one-dose NCI protocol, which is described in more detail at https://dtp.cancer.gov/discovery_development/nci-60/default.htm.
Compounds with GIPRCNT values below 10 were considered active. Activity score was based on GIPRCNT using the following formula: […]
Score is 0 for GIPRCNT values of 100 or above, 50 for GIPRCNT values of 0, and 100 for GIPRCNT values of -100.
In the case of `C#CCNC(=O)CC[C@@H](C)[C@H]1CC[C@H]2[C@@H]3CC[C@@H]4CC(=O)CC[C@]4(C)[C@H]3CC[C@]12C`, the growth was -58.2% [100 µM] (active).

For the molecule `O=c1cc(-c2ccccc2)oc2c(O)c(O)ccc12`, the growth is 58% (inactive).

Regarding `CCOC(=O)c1nn(C2CCCCO2)c2ccc(NC(=O)CN3CCCC3)cc12` (stereo not given), the growth was 97.2% (inactive).

Take `COc1cc(C(=O)/C=C/c2c(-c3ccc(F)cc3)nc3sccn23)cc(OC)c1OC`: the growth was 13.7% (inactive).

As to `COC(=O)c1cc2c(=O)[nH]cc3c2c(n1)CCC3`, the growth was 103% (inactive).

As to `CC1Cc2c(Cl)ncnc2N(C)c2ccc(Cl)cc21` (stereo not given), the growth was 6.73% (active).

For the molecule `CC(C)C1=NOC(=O)C1=Cc1cn(-c2ccccc2)nc1-c1ccccc1`, the growth is 60.1% (inactive).

For the molecule `O=C(O)c1cc([N+](=O)[O-])ccc1Br`, the growth was 104% (inactive).

On to `CC[C@]12C=CCN3CC[C@@]4(c5ccc(OC)cc5N(C)[C@H]4[C@@](O)(C(=O)OC)[C@@H]1OC(=O)CCC(=O)O[C@H]1CC[C@H]4[C@@H]5CCC6=CC(=O)CC[C@@H]6[C@H]5CC[C@]14C)[C@@H]32`, for which the growth is 11.1% [100 µM] (inactive).

As to `CC(C)CSc1ncnc2nc[nH]c12`, the growth is 104% (inactive).

As for `O=C(Nc1cc(-c2cccnc2)nc(NCCCN2CCOCC2)n1)c1cc(Br)cc(C(F)(F)F)c1`, the growth is 75.4% (inactive).

Turning to `COc1ccc2nc3cc(Cl)ccc3c(Nc3ccc(O)c(CN4CCCC4)c3)c2c1`, the growth is -65.7% (active).

Regarding `O=C1COCCN1c1ccc(Nc2nc(Cl)nc(N3CCOCC3)n2)cc1`, the growth was 105% (inactive).

Turning to `O=C(Nc1cccc(C2=NCCN2)c1)c1cccc(C(=O)Nc2cccc(C3=NCCN3)c2)c1`, the growth is 98.2% (inactive).

Turning to `C[n+]1c2ccccc2nc2c(N)cc(N)cc21`, the growth is 87.1% (inactive).

As for `N#CCCc1c[nH]c2ccccc12`, the growth is 92% (inactive).

In the case of `CCN(CC)CCS(=O)(=O)CCNc1ccnc2cc(Cl)ccc12`, the growth is 7.17% (active).

`N#Cc1ccc(-c2ccc(COc3ccc(CC4SC(=O)NC4=O)cc3)cc2)cc1` (stereo not given): the growth was 80.1% (inactive).

Consider `CCOC(=O)C(=Cc1ccccc1[N+](=O)[O-])C(=O)OCC`, for which the growth is 19.2% (inactive).

Consider `O=[N+]([O-])c1cc(CCl)ccc1OCCBr`, for which the growth was 106% (inactive).

`Nn1c(Nc2ccc(S(=O)(=O)Nc3ncccn3)cc2)nnc(/C=C/c2c(O)ccc3ccccc23)c1=O`: the growth is 94% (inactive).

Take `Cn1cc(-c2noc(C(=O)c3cn(C)c4ncc(Br)cc34)n2)c2ccccc21`: the growth was 96.5% (inactive).

Turning to `Nc1cccc2c1C(=O)c1cccc(NC(=O)c3ccccc3)c1C2=O`, the growth was 7.88% (active).

Turning to `COc1cc2c(c(Br)c1N)-c1cc(Br)c(N)cc1C2=O`, the growth is 75.3% (inactive).

As to `Nc1nc(Nc2ccccc2)c2ncn(Cc3ccc4c(c3)OCO4)c2n1`, the growth is 23.1% (inactive).

For `O=C(NNc1ccc(-c2ccccc2)nn1)c1ccc(F)cc1`, the growth was 100% (inactive).

For `C#C[C@]1(O)CC[C@H]2[C@@H]3CC=C4c5nc(N)sc5CC[C@]4(C)[C@H]3CC[C@@]21C`, the growth is 74.6% (inactive).

Take `COC(=O)C(=Cc1ccccc1[N+](=O)[O-])C(=O)OC`: the growth is 34.7% (inactive).

For `CC(C)c1ccc(C(=O)Nc2nc3ccc(O)cc3s2)cc1`, the growth is 16% (inactive).

With `CCOC(=O)c1sc2nc(-c3cc(OC)c(OC)c(OC)c3)nc(N3CCOCC3)c2c1C`, the growth is 36.4% (inactive).

On to `CC(C)=CC/C=C(/C)[C@H]1CC[C@]2(C)[C@@H]1CC[C@@H]1[C@@]3(C)CC/C(=N/O)C(C)(C)[C@@H]3CC[C@]12C`, for which the growth is 61.3% [100 µM] (inactive).

Consider `COc1ccc(-c2cc(-c3ccccc3)nc(SCCCCCC(=O)NO)n2)cc1`, for which the growth is 29.7% (inactive).

On to `CC1(C)C(=O)/C(=C\c2ccco2)C[C@]2(C)[C@H]3CC=C4[C@@H]5C[C@](C)(C(=O)O)CC[C@]5(C)CC[C@@]4(C)[C@]3(C)CC[C@@H]12`, for which the growth is -63.6% [100 µM] (active).

As for `Cn1cc(-c2noc(C(=O)c3cn(C)c4ncccc34)n2)c2ccccc21`, the growth was 95.5% (inactive).

With `COCc1nc2ccccc2[nH]1`, the growth is 106% (inactive).

Regarding `Clc1ccc(/C=N/Nc2nc3ccccc3s2)c(Cl)c1`, the growth was 79.3% (inactive).

In the case of `CC[C@]1(O)CC2CN(CCc3c([nH]c4ccccc34)[C@@](C(=O)OC)(c3cc4c(cc3OC)N(C=O)[C@H]3[C@@](O)(C(=O)OC)[C@H](OC(C)=O)[C@]5(CC)C=CCN6CC[C@]43[C@@H]65)C2)C1` (stereo not given in full), the growth was 24% (inactive).

For the molecule `CCCCOC(=O)c1cccc([N+](=O)[O-])c1`, the growth was 103% (inactive).

Regarding `O=C1/C(=C/c2ccc(OCc3ccccc3)cc2)Oc2cc(OCCN3CCCCC3)ccc21`, the growth is 71.1% (inactive).

Regarding `CC(C)c1ccc(C(=O)Nc2sc3c(c2C#N)CCC(=O)C3)cc1`, the growth is -19.1% (active).
